Holding throughout (assay): Euclidean distance of Cell Painting phenotypic profile (signed KS, 77 features) to DMSO centroid (dimensionless distance); 5 or 10 uM (library dependent); higher = stronger phenotypic change vs DMSO (phenoactivity)
Holding throughout (settings): 48 h

One experiment has as its system 786-O. An outline of the steps:
(§1)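 Phenoactivity is defined as the Euclidean distance from a compound profile to the median vehicle profile. Each profile comprised 77 Harmony features, scored as signed Kolmogorov-Smirnov statistics versus same-plate vehicle wells, then plate-position corrected, correlation-weighted and replicate-averaged at the top dose. Five cancer lines and one healthy fibroblast line were exposed to library compounds for 48 h at 10 or 5 uM (0.1% DMSO final).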

Another experiment concerns A549. The method, boiled down: as §1
The next experiment has as its system FB. An outline of the steps: as §1
The next experiment deals with HEPG2. An outline of the steps: as §1
The subject of a further experiment is OVCAR4. The method, boiled down: as §1

For the molecule `C[C@H](CCC(=O)O)[C@H]1CC[C@H]2[C@@H]3[C@@H](O)C[C@@H]4C[C@H](O)CC[C@]4(C)[C@H]3CC[C@]12C` [Ursodiol], the Euclidean distance stood at 1.16 in the experiment on 786-O; 0.853 in the experiment on A549; 1.04 with FB; 0.517 in the experiment on HEPG2; 0.943 in the experiment on OVCAR4.
The corresponding values for `CN1CCC[C@@H]1Cc1c[nH]c2ccc(CCS(=O)(=O)c3ccccc3)cc12` [Eletriptan HBr] are 0.938, 0.828, 1.17, 0.778 and 1.33.
For `C[C@@H](O)[C@H]1C(=O)N2C(C(=O)O)=C(S[C@@H]3CN[C@H](C(=O)Nc4cccc(C(=O)O)c4)C3)[C@H](C)[C@H]12` [Ertapenem sodium] the same measures were 0.672, 0.953, 0.956, 0.854 and 0.913.
As to `CCOC(=O)[C@H](CCc1ccccc1)N[C@H]1CCc2ccccc2N(CC(=O)O)C1=O` [Benazepril], the Euclidean distance is 0.912 in the experiment on 786-O; 0.486 with A549; 0.851 in the experiment on FB; 0.54 in the experiment with HEPG2; 1.04 in the experiment with OVCAR4.
Consider `COc1ccc2c(c1)c(CC(=O)OCC(=O)O)c(C)n2C(=O)c1ccc(Cl)cc1` [Acemetacin], for which the Euclidean distance was 0.932 in the experiment on 786-O; 0.994 with A549; 1.09 with FB; 0.526 with HEPG2; 1.57 with OVCAR4.
The corresponding values for `COc1ccc2cc3[n+](cc2c1OC)CCc1cc2c(cc1-3)OCO2` [Berberine chloride] are 1.19, 1.36, 2.07, 1.41 and 1.31.

The values above are taken from the supplement of paper PMC10127200.
